Source: PubChem BioAssay (NCATS)
Records with an inconclusive call do not appear. Unmarked numbers belong to inactive results. Calls of active or inactive are those of the source. The call rests on the fitted dose curve; in most records, active means well fitted inhibition curve with a large enough effect; inconclusive means small, poorly fitted or top-dose-only effect; inactive means flat fitted curve, though single readings scatter.

Assay: qHTS to identify inhibitors of the type 1 interferon - major histocompatibility complex class I in skeletal muscle: primary screen against the NCATS LOPAC collection (AID 1347405);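 further: lytic HiBiT luminescence reporting HLA-B protein level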
Conditions: iHSKM muscle cells, IFN-b-induced MHC-I HiBiT luminescence, 24 h; series mostly up to 45.9 µM; activity change, negative = inhibition: at the top concentration
Method in brief: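 Cells: C25cl48 human myoblasts, HiBiT-tagged HLA-B*08:01, stimulated with IFN-beta 4.0 ng/ml. Compounds are titrated 1:4.3 over 7 points from 46 uM final and incubated 24 hrs; endogenous MHC class I is quantified by HiBiT lytic luminescence.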
On the % scale 0 is the no-effect control and ±100 the full control effect.

First: CN1CC(=O)N/C1=N/C(=O)Nc1cccc(Cl)c1
Second: CC(N)C(=O)OC(C)(C)Cc1ccc(Cl)cc1 (stereo not given)
The “activity change, negative = inhibition” value of the first is higher: 3.02% for the first, -9.21% for the second.

Going from NC(=O)C1=CN(C2OC(COP(=O)(O)OP(=O)(O)OC[C@H]3O[C@@H](n4cnc5c(N)ncnc54)[C@H](OP(=O)(O)O)[C@@H]3O)C(O)C2O)C=CC1 (stereo not given in full) to Nc1ccn([C@@H]2O[C@H](CO)[C@@H](O)[C@@H]2O)c(=O)n1, the “activity change, negative = inhibition” value falls from 1.87% to 0.892%.

Compared with O=C(O)CNC(=O)C(CS)Cc1ccccc1 (stereo not given), Oc1cc2c(cc1O)CN(C(=S)NCCc1ccc(Cl)cc1)CCC2 is lower in “activity change, negative = inhibition” value: -15.4% for the first, -22.6% for the second.

With CCNc1nc2c(ncn2[C@H]2C[C@H](O)[C@@H](CO)O2)c(=O)[nH]1 the “activity change, negative = inhibition” value was 4.82%.

With CCC1C(=O)OCC1Cc1cncn1C (stereo not given) the Potency was “inactive”.

Assay: qHTS to identify inhibitors of the type 1 interferon - major histocompatibility complex class I in skeletal muscle: primary screen against the NCATS Pharmaceutical Collection (AID 1347407);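 further: luminescence of HiBiT knocked into endogenous HLA-B as interferon-induced MHC class I level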
Conditions: human skeletal muscle cells, IFN-b-induced MHC-I HiBiT luminescence, 24 h; series mostly up to 45.9 µM; activity change, negative = inhibition: at the top concentration
Method in brief: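 Immortalized human myoblasts (C25cl48) with HiBiT knocked into endogenous HLA-B*08:01 were stimulated with 4.0 ng/ml IFN-beta and treated with compounds ([…] top 46 uM) for 24 hrs at 37 C. HiBiT lytic luminescence read.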

Compared with CCCCCCCCCCCCCCCCCC(=O)O, CCCCCCCCCCCC(=O)[O][Sn]([CH2]CCC)([CH2]CCC)[O]C(=O)CCCCCCCCCCC is higher in “activity change, negative = inhibition” value: 1.24% for the first, 4.75% for the second.

First: O=C(O)c1ccccc1Nc1cccc(C(F)(F)F)c1
Second: O=C(Nc1ccc(C(=O)O)c(O)c1)c1ccccc1
The “activity change, negative = inhibition” value of the first is lower: -24.2% for the first, 0.593% for the second.

First: CC(=O)c1ccc(OCC(=O)N2CCCCC2)cc1
Second: C/C(=N\O)c1ccc(OCC(=O)N2CCCCC2)cc1
The “activity change, negative = inhibition” value of the first is higher: 4.58% for the first, 1.74% for the second.

First: CN1CC(=O)N/C1=N/C(=O)Nc1cccc(Cl)c1
Second: O=C(CS)Nc1ccccc1
The “activity change, negative = inhibition” value of the first is higher: -0.797% for the first, -16.1% for the second.

Compared with Cc1nc2ccccc2n1Cc1ccc(Cl)cc1, CC(N)C(=O)OC(C)(C)Cc1ccc(Cl)cc1 (stereo not given) is higher in “activity change, negative = inhibition” value: -15.6% for the first, -12.4% for the second.

First: CN(C)CCn1nnnc1SCC1=C(C(=O)O)N2C(=O)[C@@H](NC(=O)Cc3csc(N)n3)[C@H]2SC1
Second: CC1(C)S[C@@H]2[C@H](NC(=O)[C@H](N)c3ccccc3)C(=O)N2[C@H]1C(=O)O
The “activity change, negative = inhibition” value of the first is higher: 3.57% for the first, 3.56% for the second.

Compared with Cc1c(N)c(=O)n(-c2ccccc2)n1C, CC(C(=O)O)c1ccc(C(=O)c2ccccc2)s1 (stereo not given) is higher in “activity change, negative = inhibition” value: -13.2% for the first, -4.96% for the second.

Going from COc1ccnc2c1CCCCC2S(=O)c1nc2ccccc2[nH]1 (stereo not given) to c1ccc2sc(SN3CCOCC3)nc2c1, the “activity change, negative = inhibition” value rises from -4.22% to 3%.

First: C#C[C@]1(O)CC[C@H]2[C@@H]3CCc4cc(O)ccc4[C@H]3CC[C@@]21C
Second: COc1cccc2c1C(=O)c1c(O)c3c(c(O)c1C2=O)C[C@@](O)(C(=O)CO)C[C@@H]3O[C@H]1C[C@H](N)[C@H](O[C@@H]2CCCCO2)[C@H](C)O1
The “activity change, negative = inhibition” value of the first is higher: -18.7% for the first, -20.8% for the second.

Compared with C=CCCCCCCCCC(=O)O, CCCCCCCC/C=C/C(=O)O is lower in “activity change, negative = inhibition” value: -3.96% for the first, -10.5% for the second.

Going from Nc1ccc(C(=O)O)c(O)c1 to CCOC(=O)c1ccccc1O, the “activity change, negative = inhibition” value rises from -29.1% to -4.6%.

Compared with CCC1C(=O)OCC1Cc1cncn1C (stereo not given), O=C(CCN1CCN(CCO)CC1)N1c2ccccc2Sc2ccc(C(F)(F)F)cc21 is higher in “activity change, negative = inhibition” value: 3.39% for the first, 9.54% for the second.

For CCCC(=O)OC[C@@H](OC(=O)CCC)[C@@H](OC(=O)CCC)[C@H](Cn1c2nc(=O)[nH]c(=O)c-2nc2cc(C)c(C)cc21)OC(=O)CCC, the “activity change, negative = inhibition” value was -3.43%.

In the case of Cc1ccc2c(n1)Oc1ccc(C(C)C(=O)OCC(=O)N(C)C)cc1C2 (stereo not given), the Potency is reported as “inactive”.

Going from CC(C)OC(=O)c1cc(C(=O)OC(C)C)cc([N+](=O)[O-])c1 to Nc1ccc([N+](=O)[O-])cc1O, the “activity change, negative = inhibition” value falls from -8.62% [at 92.2 µM] to -25.3% [at 92.2 µM].

Going from NCCO to N=C1N=C(N)c2cc3ccccc3cc21, the “activity change, negative = inhibition” value falls from -4.33% [at 92.2 µM] to -26% [at 92.2 µM].

Compared with CN1CCN(c2cc3c(nn2)Oc2ccccc2N3C)CC1, c1ccc2sc(SSc3nc4ccccc4s3)nc2c1 is higher in “activity change, negative = inhibition” value: -19.4% [at 19 µM] for the first, -1.21% [at 19 µM] for the second.
